Measurements published in the supplement of paper PMC12669032.
A number with no mark means an inactive call.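 The calls were made as follows: active = AUC reduced over 20% with Padj below 0.05 in at least 2 of 3 replicates; inactive = otherwise.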

Legend:
Assay in all cases: growth AUC relative to DMSO control (median of replicates) (fraction); higher = more growth (less inhibition), active = hit call of the paper
Conditions in all cases: 20 µM; 24 h
Coprococcus comes = system: Coprococcus comes
How it was run: (§1)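 Starting at OD600 0.05, gut bacterial monocultures in mGAM were grown anaerobically at 37 °C with 20 µM compound (1% DMSO) under pierced gas-permeable seals. OD600 was read every hour for 24 h, and the lowest OD of each curve was set to 0. Area under the growth curve was normalised to the plate median of solvent-only wells, or to row and column medians on the industrial chemical plate, and the median of three biological replicates grown on separate days is given.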

Escherichia coli ED1a = system: Escherichia coli ED1a
How it was run: as §1

Escherichia coli IAI1 = system: Escherichia coli IAI1
How it was run: as §1

Eubacterium rectale = system: Eubacterium rectale
How it was run: as §1

[1] = system: Fusobacterium nucleatum subsp. animalis
How it was run: as §1

Lactobacillus gasseri = system: Lactobacillus gasseri
How it was run: as §1

Lactobacillus paracasei = system: Lactobacillus paracasei
How it was run: as §1

Odoribacter splanchnicus = system: Odoribacter splanchnicus
How it was run: as §1

[2] = system: Parabacteroides distasonis
How it was run: as §1

Parabacteroides merdae = system: Parabacteroides merdae
How it was run: as §1

Compound	growth AUC (Coprococcus comes)	growth AUC (Escherichia coli ED1a)	growth AUC (Escherichia coli IAI1)	growth AUC (Eubacterium rectale)	growth AUC [1]	growth AUC (Lactobacillus gasseri)	growth AUC (Lactobacillus paracasei)	growth AUC (Odoribacter splanchnicus)	growth AUC [2]	growth AUC (Parabacteroides merdae)
ClC1(Cl)C2(Cl)C3(Cl)C4(Cl)C(Cl)(Cl)C5(Cl)C3(Cl)C1(Cl)C5(Cl)C24Cl (stereo not given)	0.986	1.03	0.989	0.98	0.997	0.939	0.897	0.982	1.03	0.966
Nc1ccc(Cl)cc1Cl	1.03	1.01	1	1.01	1.11	1.02	0.976	1.1	1.02	1.01
O=S1(=O)OCC2C(CO1)C1(Cl)C(Cl)=C(Cl)C2(Cl)C1(Cl)Cl (stereo not given)	1.01	0.991	1	1.01	0.935	0.919	1.02	1.02	1.09	0.955
O=C(O)COc1ccccc1	0.999	0.981	1	1	1.01	1.03	0.753	1.03	1	0.959
O=C1OCC2C1C1(Cl)C(Cl)=C(Cl)C2(Cl)C1(Cl)Cl (stereo not given)	1.01	0.979	1.01	1.07	0.925	0.927	0.991	1.09	1.07	0.987
C[C@@H](Oc1ccc(Oc2ncc(C(F)(F)F)cc2Cl)cc1)C(=O)O	1	0.97	0.994	0.973	1.02	0.94	0.972	0.98	0.989	0.996
CNC(=O)O/N=C(\SC)C(=O)N(C)C	0.971	0.985	0.987	1	0.979	1.09	0.883	0.975	0.99	0.973
O=CNC(N1CCN(C(NC=O)C(Cl)(Cl)Cl)CC1)C(Cl)(Cl)Cl (stereo not given)	0.946	0.975	0.935	0.881	0.658 (active)	0.873	1.06	1.01	0.914	0.948
CC(C1CC1)C(O)(Cn1cncn1)c1ccc(Cl)cc1 (mixture of isomers)	0.936	1.01	0.971	1.02	1.09	0.975	1.06	0.8	1.01	0.988
Clc1cc(Cl)c(Cl)cc1Cl	0.971	1.02	1.04	0.986	1.15	0.973	0.991	1.01	1.05	0.998
ClC(Cl)=C(c1ccc(Cl)cc1)c1ccc(Cl)cc1	0.914	1	0.986	1.02	1.03	0.938	0.921	1.02	0.985	0.909
Cc1c(COC(=O)[C@@H]2[C@H](/C=C(\Cl)C(F)(F)F)C2(C)C)cccc1-c1ccccc1	1.03	1.02	1.02	0.938	1.07	0.862	0.982	1.03	1.01	0.965
CC1(C)CON(Cc2ccccc2Cl)C1=O	1.01	0.965	1.02	1.12	1.05	0.837	1.05	0.899	0.838	0.985
CCOP(=S)(OCC)Oc1cc(C)nc(N(CC)CC)n1	1.03	0.996	0.994	0.969	1.01	1.02	1.02	1.08	0.845	0.963
CCNc1nc(NC(C)C(C)C)nc(SC)n1 (stereo not given)	0.977	0.979	0.991	0.89	0.997	1.06	0.81	0.954	1.04	0.992
Cc1cc(Cl)ccc1N=CN(C)C.Cl	1.09	1	0.98	1.01	1.01	1.01	1.03	1	1.02	1.01
COc1ncc(F)c2nc(S(=O)(=O)Nc3c(F)cccc3F)nn12	1.03	1.01	0.989	1	1.02	1.01	1	0.992	0.983	1.01
Nc1cc(Cl)cc(C(=O)O)c1Cl	0.992	1.01	1.04	1.01	0.994	1.13	1.03	1.09	1.01	0.977
CC(=NCc1ccc(Cl)nc1)NC#N	1	1.02	1.03	1	1.09	0.997	1.03	1.04	0.999	0.968
OC(Cc1ccccc1Cl)(Cn1[nH]cnc1=S)C1(Cl)CC1 (stereo not given)	0.932	1.02	1.04	0.897	1.02	1.01	1.04	0.825	0.916	0.894
CCOc1ccc(C(C)(C)COCc2cccc(Oc3ccccc3)c2)cc1	1	0.991	0.982	1.06	0.972	0.918	1.04	1.07	0.987	0.992
CN(C)C1CSSSC1.O=C(O)C(=O)O	0.99	0.985	1.02	1.7	1.05	1.03	0.972	0.962	1.04	1.02
c1ccc2c(c1)cc1ccc3cccc4ccc2c1c34	1	1.02	1	0.971	0.951	1.04	0.967	0.932	0.994	0.974
CCSC(C)CC1CC(=O)C(/C(CC)=N/OC/C=C/Cl)=C(O)C1 (mixture of isomers)	1.06	1.03	1.01	1.03	1.1	0.865	1.06	1.02	0.958	1.02
CCN(CC)c1c([N+](=O)[O-])cc(C(F)(F)F)c(N)c1[N+](=O)[O-]	0.982	1.05	1.02	0.977	1.06	1.04	1.06	0.955	0.897	0.928
Clc1cccc(C(Cl)(Cl)Cl)n1	1.02	0.974	0.976	1.05	1.01	0.889	1.01	0.964	1	0.967
CCOC(=O)CCN(Cc1ccccc1)SN(C)C(=O)O/N=C(/C)SC	0.985	0.995	0.988	1.08	0.837	0.909	1.02	1.08	1.02	0.99
CCOP(=S)(OCC)OP(=S)(OCC)OCC	0.985	0.968	0.979	0.928	1.04	1.23	1.04	0.98	1.02	0.984
COCc1c(F)c(F)c(COC(=O)[C@@H]2[C@@H](C=C(Cl)Cl)C2(C)C)c(F)c1F	0.981	1.03	1.02	1.09	1.09	1.03	1.04	1.03	1	1.01
